Laboratory results taken from the supplement of paper PMC6555819.

Tested on: VDR:RXRa (NR concentration 270 nM, RXRa partner concentration 90 nM)
Assay: PBM binding z-score (relative to random genomic background probes); higher = stronger binding; sequences stand for … in GC…GCGATTGACAGCGTAGAATGAAGG
Procedure: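 Protein-binding microarray (Agilent 4x180K custom design, double-stranded 60-nt probes: 5' GC cap, 34-nt variable region, 24-nt constant primer region; full probe sequence given). Purified or IVT nuclear receptor:RXRα heterodimers (3:1 NR:RXRα, mostly 270:90 nM) or homodimers were incubated for 1 h in PBS with 2% milk and no ligand, then detected with Alexa488 antibodies. Fluorescence from o1-orientation probes (~5 replicates averaged) was converted to z-scores against 500 random hg19 background probes. Variable regions are seed direct-repeat (DR0–DR5) sites, all their single-nucleotide variants and half-site ablations.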

Question: How did the PBM binding z-score turn out when TCTAGTTCGTCACGGAGGTCACACACGACGGGTA was run?
Answer: 4.68

Question: With CCTCGGAGGACACCAGGAGGTCAGAGCTGCCAGA as the sequence, how does the PBM binding z-score read?
Answer: 1.99

Question: With ATGTGTAGGTTAGGGTCATTCAGAAAGTAGGGAA as the sequence, how does the PBM binding z-score read?
Answer: 4.65

Question: CATACCGGGTCAGCTAGGCCAGAGTAGGGACGGC was tested. Which PBM binding z-score did it give?
Answer: 2.57

Question: For ACTCGGGGGACAAAGGTCAGAGCTACGCCAGTGA, which PBM binding z-score is on record?
Answer: 4.66

Question: With CGAACTAGGTCACCAGGACAGTGAGGAGGTTGGA as the sequence, how does the PBM binding z-score read?
Answer: 1.83

Question: With AGTCAAAGTTCAGGACGAGGTAAAGTAAAGCACG as the sequence, how does the PBM binding z-score read?
Answer: 3.01

Question: How did the PBM binding z-score turn out when ACTTACGGGTCAACGGGGTTATAGCACGCGTATA was run?
Answer: 7.87

Question: With CCGAGTAGGTTACGAGGGGGCATTCATTGCGAAT as the sequence, how does the PBM binding z-score read?
Answer: 4.7

Question: How did the PBM binding z-score turn out when TTTCCAAGGTGAAAGGTCGTTGATGCACGCCTTG was run?
Answer: 3.38

Question: With CCTACTGGGCCAAAAAGGTAATTGATGCCGATAA as the sequence, how does the PBM binding z-score read?
Answer: -0.157

Question: For CACACTAGGTCAAAGGTCAAAGTCGAGCCAACCA, which PBM binding z-score is on record?
Answer: 6.85

Question: CCGAGTAGGTTACGAGGGCGCATTCAGTGCGAAT was tested. Which PBM binding z-score did it give?
Answer: 0.78

Question: For CTATGTAGGTTAAGTGGGTCATTCAGTTTGAAAG, which PBM binding z-score is on record?
Answer: 4.99

Question: For AGAGTGAGGTTACCAAAGATCAGGGAAACGCTTG, which PBM binding z-score is on record?
Answer: 1.64

Question: With ACTCGGAGGGCAAAGGTCAGAGCTACGCCAGTGA as the sequence, how does the PBM binding z-score read?
Answer: 4.32

Question: How did the PBM binding z-score turn out when TCTGCTGGGTCAACGATGGTCAGCTAATCTGCTA was run?
Answer: 1.62

Question: How did the PBM binding z-score turn out when AGTCAAAGTTCACGAGGTAACGTAAGATTCAGCT was run?
Answer: 4.94

Question: CGTGCAAGGTCAGAGAGGTCAGTGAATGCCGAGT was tested. Which PBM binding z-score did it give?
Answer: 7.22

Question: TCTAGTTGGTTACGGAGGTCACACACGACGGGTA was tested. Which PBM binding z-score did it give?
Answer: 4.27

Question: How did the PBM binding z-score turn out when CTATGTAGGTTAAGGGGGTCATGCAGTTTGAAAG was run?
Answer: 7.13

Question: With CCTACTGGGCCAAAGGTCAGTGATTCCAATGCTC as the sequence, how does the PBM binding z-score read?
Answer: 2.88

Question: How did the PBM binding z-score turn out when TAGCCTAGGTCAGATCGGGCGAGTATACGCTATA was run?
Answer: 0.506

Question: How did the PBM binding z-score turn out when CGAACTAGGTCAAAGGCCAGTGAAAGGCGACGTA was run?
Answer: 1.74

Question: How did the PBM binding z-score turn out when ATATGTAGGTTCGGGTCATTCAGAAAGTAGGGAA was run?
Answer: 3.72

Question: CGAACTATGTCAAGGACAGTGAATCTCCGCACGC was tested. Which PBM binding z-score did it give?
Answer: -0.248

Question: With CGTCCAAGGTCAAAGGTCAGTAAAGAGATGACGG as the sequence, how does the PBM binding z-score read?
Answer: 6.53

Question: How did the PBM binding z-score turn out when CCTACTGGGCCATACAGAGGTCATTGATCATATG was run?
Answer: 4.09

Question: For TATCCTAGGTCAGATCGGGCCAGTATACGCTATA, which PBM binding z-score is on record?
Answer: 1.51

Question: TATACAGGGTCAAAGGGCAGAGTACGAATGTCGA was tested. Which PBM binding z-score did it give?
Answer: 5.43

Question: How did the PBM binding z-score turn out when TCTAGCAGGCCATAGGGTCACTCAAGAGGTACGG was run?
Answer: 2.62

Question: Which PBM binding z-score does the source give for CGAACTAGGTCAGAACAGGACAGTTAAGGATGAT here?
Answer: 1.02

Question: How did the PBM binding z-score turn out when CCTACGGGGCCAAAGGTCATTGATTCCAATGCTC was run?
Answer: 5.3

Question: Which PBM binding z-score does the source give for CGTCAAAGTTCACCTAAGGTAACGTAAAGCACGC here?
Answer: 4.82

Question: Which PBM binding z-score does the source give for CGAACTAGGTCACCAGCACAGTGAAGAGGTTGGA here?
Answer: 1.89

Question: Which PBM binding z-score does the source give for CTATGTAGGTTAAGGGGGTAATTCAGTTTGAAAG here?
Answer: 3.5

Question: How did the PBM binding z-score turn out when CGTCCAAGGTCCATGCTAGGTCAGTGAAAGCATT was run?
Answer: 0.731

Question: How did the PBM binding z-score turn out when CCGAGTAGTTTACGAGGGGGCATTCAGTGCGAAT was run?
Answer: 4.03

Question: With CCAGAAAGGTGAAAGGTAACTCAGTCTGGTACGC as the sequence, how does the PBM binding z-score read?
Answer: 1.81

Question: Which PBM binding z-score does the source give for CCTAGCAGGCGAGGGTCACTCAAGCATTTCGCTT here?
Answer: 1.59
